Experimental data published in a collection of fitness landscapes (doi:10.1126/science.1257360).
Whole data set: some 140,000 sequences, median “enrichment ratio after two sorts for PhoP signalling” near 0, cut for the highest 2% near 11. This excerpt belongs to a sample that is enriched for the highest values.

B1: PhoQ; a variant is named by its letters at X, in order, P23837 (parent)
chain: MKKLLRLFFPLSLRVRFLLATAAVVLVLSLAYGMVALIGYSVSFDKTTFRLLRGESNLFYTLAKWENNKLHVELPENIDKQSPTMTLIYDENGQLLWAQRDVPWLMKMIQPDWLKSNGFHEIEADVNDTSLLLSGDHSIQQQLQEVREDDDDAEMTHSVAVNVYPATSRMPKLTIVVVDTIPVELKSSYMVWSWFIYVLSANLLLVIPLLWVAAWWSLRPIEALAKEVRELEEHNRELLNPATTRELTSLVRNLNRLLKSERERYDKYRTTLTDLTHSLKTPLXXLQXXLRSLRSEKMSVSDAEPVMLEQISRISQQIGYYLHRASMRGGTLLSRELHPVAPLLDNLTSALNKVYQRKGVNISLDISPEISFVGEQNDFVEVMGNVLDNACKYCLEFVEISARQTDEHLYIVVEDDGPGIPLSKREVIFDRGQRVDTLRPGQGVGLAVAREITEQYEGKIVAGESMLGGARMEVIFGRQHSAPKDE

Variants of: B1
Assay: enrichment ratio after two sorts for PhoP signalling (ratio (wild type AVST 3.29)); higher = more functional
Settings: with PhoP (E. coli)

| Variant | enrichment ratio |
| --- | --- |
| SDLA | 1.18 |
| VFRG | ≤ 0.25 |
| LTPC | ≤ 0.25 |
| YIFI | ≤ 0.25 |
| AELP | ≤ 0.25 |
| AELI | 30.6 |
| AHGN | ≤ 0.25 |
| AEDK | ≤ 0.25 |
| AIGN | 6.31 |
| AEGN | 12.2 |
| AECN | 6.19 |
| AEWN | ≤ 0.25 |
| AELV | 24.4 |
| AELN | 12.5 |
| AEHK | ≤ 0.25 |
| AVWD | ≤ 0.25 |
| EYSC | ≤ 0.25 |
| PPHG | ≤ 0.25 |
| ISCM | 2.52 |
| EMGW | ≤ 0.25 |
| YGNI | ≤ 0.25 |
| VDAC | ≤ 0.25 |
| QMES | ≤ 0.25 |
| CLVG | ≤ 0.25 |
| FPHK | ≤ 0.25 |

| Variant | enrichment ratio |
| --- | --- |
| WEIR | ≤ 0.25 |
| AENS | 16 |
| AEYR | ≤ 0.25 |
| AENI | ≤ 0.25 |
| QELH | ≤ 0.25 |
| MELH | 6.92 |
| AELL | 12.1 |
| AELH | 11.9 |
| GSMR | ≤ 0.25 |
| VMYM | ≤ 0.25 |
| VVSV | ≤ 0.25 |
| RPHF | ≤ 0.25 |
| AIAI | 12.7 |
| AMAI | 14.3 |
| SIYY | ≤ 0.25 |
| KYAI | ≤ 0.25 |
| TIAI | 11.7 |
| NMAI | ≤ 0.25 |
| SIAI | 11.6 |
| TIYY | ≤ 0.25 |
| WIAI | ≤ 0.25 |
| KMAI | ≤ 0.25 |
| TIAT | 10.2 |
| AKAI | 5.1 |
| VKNM | ≤ 0.25 |

| Variant | enrichment ratio |
| --- | --- |
| NFFL | ≤ 0.25 |
| GWNK | ≤ 0.25 |
| RLRM | ≤ 0.25 |
| RGTH | ≤ 0.25 |
| YTEG | ≤ 0.25 |
| YVMY | ≤ 0.25 |
| DNCH | ≤ 0.25 |
| GTCF | 1.25 |
| MCSA | ≤ 0.25 |
| FSEL | ≤ 0.25 |
| GNAI | 7.21 |
| ANAI | 30.1 |
| ANCS | 2.95 |
| EQHH | ≤ 0.25 |
| MSLT | 4.06 |
| NSLL | 3.55 |
| FQLL | 5.35 |
| MSLL | 13.3 |
| NRLL | ≤ 0.25 |
| QFLL | ≤ 0.25 |
| KSLL | ≤ 0.25 |
| FSLL | 13.5 |
| YSLL | 11.4 |
| FCLL | 10.7 |
| QPLL | ≤ 0.25 |

| Variant | enrichment ratio |
| --- | --- |
| TSLL | 14 |
| TRIL | 5.95 |
| WDTG | ≤ 0.25 |
| RKRR | ≤ 0.25 |
| VQAF | ≤ 0.25 |
| TDFE | ≤ 0.25 |
| NRKC | ≤ 0.25 |
| KMVF | ≤ 0.25 |
| SSLL | 19.9 |
| SILL | 1.4 |
| SYLL | 0.392 |
| STGV | 13.4 |
| KYGV | ≤ 0.25 |
| SEGV | 11.7 |
| SRGV | ≤ 0.25 |
| TMHV | 0.946 |
| YTGV | ≤ 0.25 |
| KCGV | ≤ 0.25 |
| TMGV | 12.1 |
| QEGV | ≤ 0.25 |
| FHNP | ≤ 0.25 |
| WDYS | ≤ 0.25 |
| LVGT | ≤ 0.25 |
| RDTF | ≤ 0.25 |
| VQAH | ≤ 0.25 |

| Variant | enrichment ratio |
| --- | --- |
| PCAG | ≤ 0.25 |
| LCRQ | ≤ 0.25 |
| YPYC | ≤ 0.25 |
| TLQH | 21.1 |
| THQH | 23.5 |
| SHQH | ≤ 0.25 |
| TLKH | ≤ 0.25 |
| NHQH | ≤ 0.25 |
| KSQH | ≤ 0.25 |
| RRNN | ≤ 0.25 |
| TVNT | 8.93 |
| AHNM | 5.49 |
| NMYM | ≤ 0.25 |
| TQPV | ≤ 0.25 |
| MKAQ | ≤ 0.25 |
| MGKR | ≤ 0.25 |
| MGAN | 12.6 |
| MGNL | ≤ 0.25 |
| MGAQ | 18.9 |
| QRAQ | ≤ 0.25 |
| MGDN | ≤ 0.25 |
| MGLT | 5.67 |
| MGAT | 18.8 |
| MGWN | 18.9 |
| TGAN | 2.47 |

| Variant | enrichment ratio |
| --- | --- |
| MGNT | ≤ 0.25 |
| REVQ | ≤ 0.25 |
| RQWC | ≤ 0.25 |
| SLFD | ≤ 0.25 |
| VERW | ≤ 0.25 |
| LTMP | ≤ 0.25 |
| VRTD | ≤ 0.25 |
| TDMT | 10.8 |
| QVFF | ≤ 0.25 |
| MKFN | ≤ 0.25 |
| MGAI | 16.1 |
| TGFN | ≤ 0.25 |
| MTFN | 16.9 |
| YTFN | ≤ 0.25 |
| MIFN | 11 |
| MGFN | 11.6 |
| MGAG | 1.81 |
| MGCS | 6.13 |
| QLDR | ≤ 0.25 |
| GINV | ≤ 0.25 |
| SIAD | 7.06 |
| YITI | ≤ 0.25 |
| YTPA | ≤ 0.25 |
| PENS | ≤ 0.25 |
| SNDM | ≤ 0.25 |

| Variant | enrichment ratio |
| --- | --- |
| FTCV | 0.528 |
| YECS | 14.8 |
| FTCQ | 7.15 |
| YECI | 0.32 |
| YEQP | ≤ 0.25 |
| YECH | 6.45 |
| YECQ | 30.7 |
| FTCC | ≤ 0.25 |
| YECK | ≤ 0.25 |
| YEES | ≤ 0.25 |
| YECC | 56.2 |
| YECV | 22.8 |
| PGAC | ≤ 0.25 |
| FIVG | ≤ 0.25 |
| QDLS | ≤ 0.25 |
| SILG | 8.57 |
| SRLG | ≤ 0.25 |
| PSLG | ≤ 0.25 |
| KSLG | ≤ 0.25 |
| SSLG | 16.1 |
| TSLG | 14.5 |
| YYHP | ≤ 0.25 |
| DLTQ | ≤ 0.25 |
| ANPT | ≤ 0.25 |
| IPMM | ≤ 0.25 |

| Variant | enrichment ratio |
| --- | --- |
| IGWM | ≤ 0.25 |
| ITMM | 17.7 |
| IGGM | ≤ 0.25 |
| HIMM | ≤ 0.25 |
| IQMM | ≤ 0.25 |
| VAMM | 12.8 |
| TAMM | 2.2 |
| VLMM | ≤ 0.25 |
| VHMM | ≤ 0.25 |
| IGMM | 18.5 |
| GAMM | 14.4 |
| MRMA | ≤ 0.25 |
| HQRH | ≤ 0.25 |
| GEDN | ≤ 0.25 |
| YNEG | ≤ 0.25 |
| KEMR | ≤ 0.25 |
| WIRK | ≤ 0.25 |
| EEFA | ≤ 0.25 |
| YYMT | ≤ 0.25 |
| TQCW | 0.964 |
